For some assays here: Results with a measured potency or affinity are listed apart.
Legend:
Set-up in all cases: scale not given: direction of the effect not stated beside the values
[1] = target: Protein translocase subunit SecA (Escherichia coli (strain K12)) (UniProt P10408); assay: Assay to Identify E. coli SecA ATPase Inhibitors; format: functional; conditions: 30 µM
[2] = target: T1, Ubiquitin-activating enzyme e1, putative (Leishmania donovani (strain BPK282A1)) (UniProt E9BSI1); assay: Leishmania donovani Ubiquitin Activating Enzyme (LdE1); format: functional; conditions: 30 µM
T1 sequence (whole entry): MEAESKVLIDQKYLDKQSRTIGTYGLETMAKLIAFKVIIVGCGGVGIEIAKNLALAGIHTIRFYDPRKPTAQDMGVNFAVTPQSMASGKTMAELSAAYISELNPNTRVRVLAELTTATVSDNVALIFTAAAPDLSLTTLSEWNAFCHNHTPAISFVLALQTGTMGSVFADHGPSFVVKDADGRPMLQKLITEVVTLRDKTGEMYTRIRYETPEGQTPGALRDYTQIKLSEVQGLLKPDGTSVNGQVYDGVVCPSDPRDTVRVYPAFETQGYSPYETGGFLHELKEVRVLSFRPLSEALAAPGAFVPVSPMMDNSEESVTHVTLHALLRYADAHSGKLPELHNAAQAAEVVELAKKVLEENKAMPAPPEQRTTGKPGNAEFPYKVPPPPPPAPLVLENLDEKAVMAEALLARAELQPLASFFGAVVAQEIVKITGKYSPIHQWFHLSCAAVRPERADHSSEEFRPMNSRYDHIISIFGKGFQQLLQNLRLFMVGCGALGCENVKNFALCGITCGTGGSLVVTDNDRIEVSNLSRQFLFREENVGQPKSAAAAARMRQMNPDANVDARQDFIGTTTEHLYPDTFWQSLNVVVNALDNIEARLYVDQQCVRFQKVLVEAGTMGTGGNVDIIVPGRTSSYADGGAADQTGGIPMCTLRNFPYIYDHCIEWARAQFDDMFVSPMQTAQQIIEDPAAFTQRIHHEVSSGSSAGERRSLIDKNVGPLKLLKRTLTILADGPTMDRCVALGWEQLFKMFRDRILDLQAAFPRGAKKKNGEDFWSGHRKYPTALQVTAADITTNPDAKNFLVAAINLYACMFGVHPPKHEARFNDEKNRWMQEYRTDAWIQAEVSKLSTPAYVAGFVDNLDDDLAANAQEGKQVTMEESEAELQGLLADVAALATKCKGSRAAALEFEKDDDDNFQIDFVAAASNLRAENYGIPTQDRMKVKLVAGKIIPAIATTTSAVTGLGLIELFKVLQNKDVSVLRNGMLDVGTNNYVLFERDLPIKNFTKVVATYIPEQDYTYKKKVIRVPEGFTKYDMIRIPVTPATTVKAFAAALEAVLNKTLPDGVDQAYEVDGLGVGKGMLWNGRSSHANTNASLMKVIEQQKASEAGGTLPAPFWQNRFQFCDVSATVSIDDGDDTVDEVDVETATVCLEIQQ

[3] = target: AMP-activated protein kinase, AMPK (Homo sapiens) (UniProt P54646+O43741+P54619+Q9UGJ0+Q9Y478+Q13131+Q9UGI9); assay: AMP-dependent Kinase enzyme assay. An in vitro enzyme assay that detects ADP turnover that is directly proportional to AMPK activity. This uses naive AMPK that is activated during the assay with MK-8722; format: functional; conditions: 30 µM
[4] = target: Sialic acid-binding Ig-like lectin 9 (Homo sapiens) (UniProt Q9Y336); assay: Hs-Siglec9 ALPHAscreen SOP 20170721; conditions: 10 µM
Trypanosoma cruzi = assay: Trypanosoma cruzi phosphomannomutase and mannose-1-phosphate guanylyltransferase assay; format: functional; conditions: 10 µM
[5] = target: T2, Arginase-2, mitochondrial (Homo sapiens) (UniProt P78540); assay: in vitro enzyme assay to detect the production of urea directly proportional to the activity of Arginase II; format: functional; conditions: 33.3 µM; note: in the data most compounds retested in dose-response had high values
T2 sequence (whole entry): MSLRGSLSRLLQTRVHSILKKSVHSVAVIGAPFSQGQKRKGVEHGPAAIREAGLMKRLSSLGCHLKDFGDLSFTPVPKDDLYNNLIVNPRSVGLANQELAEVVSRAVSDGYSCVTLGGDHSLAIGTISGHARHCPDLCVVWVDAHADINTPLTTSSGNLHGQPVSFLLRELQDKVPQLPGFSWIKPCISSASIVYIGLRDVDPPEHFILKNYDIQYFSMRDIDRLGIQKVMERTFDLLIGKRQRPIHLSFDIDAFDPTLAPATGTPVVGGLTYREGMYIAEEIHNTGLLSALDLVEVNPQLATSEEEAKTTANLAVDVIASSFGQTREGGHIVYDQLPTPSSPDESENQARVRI

[6] = target: T3, Proteasome subunit beta (Trypanosoma cruzi) (UniProt O96673); assay: Trypanosoma cruzi proteasome chymotrypsin-like activity (TcProtChymo) assay.; note: in the data most compounds retested in dose-response had high values; format: functional; conditions: 9.37 µM
T3 sequence (whole entry): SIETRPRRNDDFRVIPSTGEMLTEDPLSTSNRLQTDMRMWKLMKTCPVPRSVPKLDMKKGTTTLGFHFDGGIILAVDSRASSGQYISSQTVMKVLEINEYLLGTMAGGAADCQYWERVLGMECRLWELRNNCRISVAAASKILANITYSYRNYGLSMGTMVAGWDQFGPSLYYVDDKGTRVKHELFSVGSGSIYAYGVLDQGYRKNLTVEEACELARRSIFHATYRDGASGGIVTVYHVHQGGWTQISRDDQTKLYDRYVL

Homo sapiens = species: Homo sapiens; assay: To identify inhibition of the IFN signalling (Jak-Stat) pathway via expression of an eGFP reporter gene under the control of an IFN-stimulated response element (ISRE) containing MxA promoter.; format: functional; conditions: 30 µM
[7] = target: T4, Tyrosyl-tRNA synthetase, putative (Trypanosoma cruzi (strain CL Brener)) (UniProt Q4DSP6); assay: Trypanosoma cruzi tyrosyl tRNA synthetase (TcYRS) _High Tyrosine SOP; format: functional; conditions: 30 µM; note: in the data most compounds retested in dose-response had high values
T4 sequence (whole entry): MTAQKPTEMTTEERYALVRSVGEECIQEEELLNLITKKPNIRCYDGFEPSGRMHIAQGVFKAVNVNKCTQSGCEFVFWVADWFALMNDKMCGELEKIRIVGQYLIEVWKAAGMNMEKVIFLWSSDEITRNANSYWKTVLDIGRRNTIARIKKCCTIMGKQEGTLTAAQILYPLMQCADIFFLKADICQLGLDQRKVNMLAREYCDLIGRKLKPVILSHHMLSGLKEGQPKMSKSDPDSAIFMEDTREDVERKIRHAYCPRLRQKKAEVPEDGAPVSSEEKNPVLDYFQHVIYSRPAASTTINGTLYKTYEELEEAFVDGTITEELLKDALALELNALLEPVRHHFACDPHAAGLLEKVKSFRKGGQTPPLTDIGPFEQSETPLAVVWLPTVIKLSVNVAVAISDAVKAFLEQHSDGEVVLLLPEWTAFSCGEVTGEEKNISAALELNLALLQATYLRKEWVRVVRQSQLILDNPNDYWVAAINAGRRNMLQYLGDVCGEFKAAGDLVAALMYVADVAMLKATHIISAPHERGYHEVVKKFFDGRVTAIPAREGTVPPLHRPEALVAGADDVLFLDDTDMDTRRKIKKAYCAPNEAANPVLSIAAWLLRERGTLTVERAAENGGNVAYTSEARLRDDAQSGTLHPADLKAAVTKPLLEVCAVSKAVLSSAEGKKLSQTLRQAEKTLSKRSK

[8] = target: T4, Tyrosyl-tRNA synthetase, putative (Trypanosoma cruzi (strain CL Brener)); assay: Trypanosoma cruzi tyrosyl tRNA synthetase (TcYRS) SOP; format: functional; conditions: 30 µM
[9] = target: Chromo domain-containing protein 1 (Saccharomyces cerevisiae (strain ATCC 204508 / S288c) (Baker's yeast)) (UniProt P32657); assay: ScCHD-1 Enzyme Inhibition Assay; format: functional; conditions: 30 µM; note: in the data most compounds retested in dose-response had high values
Sequence of Chromo domain-containing protein 1 (Saccharomyces cerevisiae (strain ATCC 204508 / S288c) (Baker's yeast)) (P32657 whole entry, the tested form may be a part): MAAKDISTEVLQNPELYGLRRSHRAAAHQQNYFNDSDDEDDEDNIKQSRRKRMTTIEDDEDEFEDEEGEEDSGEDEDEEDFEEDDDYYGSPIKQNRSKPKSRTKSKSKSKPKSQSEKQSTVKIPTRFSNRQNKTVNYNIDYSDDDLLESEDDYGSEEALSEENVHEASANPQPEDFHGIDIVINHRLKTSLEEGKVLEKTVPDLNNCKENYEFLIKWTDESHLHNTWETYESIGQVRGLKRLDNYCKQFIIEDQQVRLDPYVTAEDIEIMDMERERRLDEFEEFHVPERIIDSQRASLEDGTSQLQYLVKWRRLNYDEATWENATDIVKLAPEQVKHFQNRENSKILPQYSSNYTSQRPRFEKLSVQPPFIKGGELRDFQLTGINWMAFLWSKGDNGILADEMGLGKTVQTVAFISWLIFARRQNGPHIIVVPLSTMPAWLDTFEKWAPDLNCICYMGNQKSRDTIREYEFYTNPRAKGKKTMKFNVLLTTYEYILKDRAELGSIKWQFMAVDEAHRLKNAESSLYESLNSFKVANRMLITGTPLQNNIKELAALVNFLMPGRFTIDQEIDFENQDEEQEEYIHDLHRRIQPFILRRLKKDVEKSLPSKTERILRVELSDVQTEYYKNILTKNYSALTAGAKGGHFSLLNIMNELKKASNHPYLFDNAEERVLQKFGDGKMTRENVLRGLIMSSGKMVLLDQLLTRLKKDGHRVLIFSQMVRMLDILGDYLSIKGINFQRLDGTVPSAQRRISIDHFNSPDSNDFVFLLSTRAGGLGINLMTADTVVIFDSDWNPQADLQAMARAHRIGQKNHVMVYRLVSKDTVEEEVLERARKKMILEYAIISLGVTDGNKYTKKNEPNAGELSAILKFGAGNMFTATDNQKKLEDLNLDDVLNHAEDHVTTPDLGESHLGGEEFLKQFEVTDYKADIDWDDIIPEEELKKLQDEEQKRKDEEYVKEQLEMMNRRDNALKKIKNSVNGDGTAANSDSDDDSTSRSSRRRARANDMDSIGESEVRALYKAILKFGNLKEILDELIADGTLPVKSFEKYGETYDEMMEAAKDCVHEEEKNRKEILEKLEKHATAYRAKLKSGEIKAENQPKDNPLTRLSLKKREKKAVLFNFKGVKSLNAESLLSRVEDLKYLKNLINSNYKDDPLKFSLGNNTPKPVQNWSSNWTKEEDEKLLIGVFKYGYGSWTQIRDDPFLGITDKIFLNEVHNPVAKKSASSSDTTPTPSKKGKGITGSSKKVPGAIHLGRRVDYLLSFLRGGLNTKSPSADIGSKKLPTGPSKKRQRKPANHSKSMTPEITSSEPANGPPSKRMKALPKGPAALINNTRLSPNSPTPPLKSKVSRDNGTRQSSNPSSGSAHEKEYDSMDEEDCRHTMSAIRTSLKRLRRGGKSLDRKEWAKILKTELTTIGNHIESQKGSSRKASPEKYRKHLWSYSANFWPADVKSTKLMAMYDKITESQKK

Sequence of Protein translocase subunit SecA (Escherichia coli (strain K12)) (P10408 whole entry): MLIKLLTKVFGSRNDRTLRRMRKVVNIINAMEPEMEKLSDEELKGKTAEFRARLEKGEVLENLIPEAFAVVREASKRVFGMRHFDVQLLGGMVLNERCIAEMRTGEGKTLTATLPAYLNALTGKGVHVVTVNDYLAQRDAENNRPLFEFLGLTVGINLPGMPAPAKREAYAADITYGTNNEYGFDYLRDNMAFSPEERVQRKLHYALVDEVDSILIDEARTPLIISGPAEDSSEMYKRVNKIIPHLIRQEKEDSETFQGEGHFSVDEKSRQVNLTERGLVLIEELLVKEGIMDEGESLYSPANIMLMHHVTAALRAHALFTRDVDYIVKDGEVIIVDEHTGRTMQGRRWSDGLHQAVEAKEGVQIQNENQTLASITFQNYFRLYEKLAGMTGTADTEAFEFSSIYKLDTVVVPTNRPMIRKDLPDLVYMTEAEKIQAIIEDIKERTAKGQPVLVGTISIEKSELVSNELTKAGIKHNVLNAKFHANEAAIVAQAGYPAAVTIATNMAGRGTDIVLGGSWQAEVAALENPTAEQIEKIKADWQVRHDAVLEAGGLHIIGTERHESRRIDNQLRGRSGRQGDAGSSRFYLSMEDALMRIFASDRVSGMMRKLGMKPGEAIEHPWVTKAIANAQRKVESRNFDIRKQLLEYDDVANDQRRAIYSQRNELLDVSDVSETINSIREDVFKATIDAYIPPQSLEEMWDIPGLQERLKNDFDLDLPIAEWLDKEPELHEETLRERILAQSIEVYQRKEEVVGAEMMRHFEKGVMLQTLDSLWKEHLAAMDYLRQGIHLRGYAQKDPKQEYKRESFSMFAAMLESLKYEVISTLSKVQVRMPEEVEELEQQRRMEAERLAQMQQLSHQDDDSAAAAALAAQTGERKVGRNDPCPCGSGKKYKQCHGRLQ
Sequence of Sialic acid-binding Ig-like lectin 9 (Homo sapiens) (Q9Y336 whole entry): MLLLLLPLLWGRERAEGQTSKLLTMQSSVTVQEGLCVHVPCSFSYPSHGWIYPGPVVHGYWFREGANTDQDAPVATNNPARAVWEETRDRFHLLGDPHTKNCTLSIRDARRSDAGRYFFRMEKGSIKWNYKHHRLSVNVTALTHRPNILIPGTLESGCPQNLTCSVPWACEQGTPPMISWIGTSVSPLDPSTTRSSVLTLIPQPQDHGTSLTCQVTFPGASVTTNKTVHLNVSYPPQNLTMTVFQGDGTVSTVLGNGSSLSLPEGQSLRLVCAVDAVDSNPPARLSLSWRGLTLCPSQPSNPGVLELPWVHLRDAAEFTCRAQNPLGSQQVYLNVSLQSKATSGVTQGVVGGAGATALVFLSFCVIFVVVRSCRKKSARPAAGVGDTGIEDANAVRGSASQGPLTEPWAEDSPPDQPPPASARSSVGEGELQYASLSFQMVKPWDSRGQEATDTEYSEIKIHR

| SMILES | Percent Effect [1] [%] | Percent Effect [2] [%] | Percent Effect [3] [%] | Percent Effect [4] [%] | Percent Effect (Trypanosoma cruzi) [%] | Percent Effect [5] [%] | Percent Effect [6] [%] | Percent Effect (Homo sapiens) [%] | Percent Effect [7] [%] | Percent Effect [8] [%] | Percent Effect [9] [%] |
| --- | --- | --- | --- | --- | --- | --- | --- | --- | --- | --- | --- |
| CCC(CC)C(O)CNC(=O)Nc1cc(C)nn1C (stereo unspecified) | -6.46 | 5.06 | 0.487 | 6.21 | 6.7 | -1.9 | 5.16 | -23.6 | 1.48 | 16.5 | -6.04 |
| Cc1ncc2c(n1)CN(CC(=O)Nc1ccncc1)CC2 | -2.13 | 15.8 | -33.9 | 3.22 | 4.01 | -1.44 | 6.85 | 17.2 | 15.3 | 23.5 | -7.12 |
| CC(Oc1ccccc1C(F)(F)F)C(=O)NS(=O)(=O)C(C)C (stereo unspecified) | 7.54 | 0 | 5.54 | -3.2 | 4.88 | -2.92 | 14.1 | -2.84 | 6.93 | 11 | -6.88 |
| COc1ccc(CNC(=O)C2(C#N)CCCC2)cc1 | -1.97 | 12.5 | -13.3 | -2.27 | 3.6 | -2.65 | 15.1 | -14.7 | 4.21 | 7.69 | 95.5 |
| O=C(O)c1cc(S(=O)(=O)Nc2cc(F)ccc2F)cc2c1OCCO2 | -3.9 | -2.63 | 4.03 | 6.95 | -6.44 | 3.6 | 4.65 | 3.03 | 0.493 | 1.24 | -3.53 |
| O=C(Nc1cccc(CN2CCOC2=O)c1)N1CCOCC1 | -1.28 | 1.39 | -4.85 | -10.5 | -4.76 | 3.09 | 12.6 | 2.75 | 2.1 | 7.69 | -2.72 |
| Cn1cccc1C1CCCN1C(=O)NCCCn1cccn1 (stereo unspecified) | -1.96 | 2.67 | -3.95 | -0.718 | -0.0974 | -2.08 | 6.28 | 8.34 | 4.92 | 8.64 | -1.47 |
| CN(CC1COc2ccccc2O1)C(=O)NCCCn1cncn1 (stereo unspecified) | -0.909 | 18.4 | 0.582 | 5.7 | 2.63 | 2.3 | 6.52 | 8.47 | 6.37 | 24.4 | -11.6 |
| CCn1nc(C)c2ccn(CC(=O)NC3CCCC3)c(=O)c21 | -4.42 | 7.79 | 58 | 0.145 | -4.63 | 0.645 | 5.57 | 20.1 | -1.06 | -6.41 | -2.48 |
| CCn1cc(Br)c(C(=O)NCc2cnn(C)c2)n1 | -1.67 | 13 | -0.504 | 11.9 | 6.79 | -6.9 | 13 | 1.3 | 8.6 | 21 | 18.8 |
| c1cnn(CC2CCCN2c2ncnc3ccsc23)c1 (stereo unspecified) | -0.167 | 13.5 | 3.45 | -4.74 | -8.08 | 6.84 | 8.8 | 53.8 | 7.92 | 18.3 | -4.66 |
| Cc1ccc(NC(=O)CNc2cccc3c2CCCC3)c(Br)c1 | -0.516 | 0 | -8.17 | 10.7 | 1.07 | 27.1 | 12.3 | -16 | 5.38 | 6.17 | -12.9 |
| CCOCCCNC(=O)c1ccccc1S(C)(=O)=O | -4.36 | 0 | 7.43 | 5.86 | 2.82 | -8.28 | 11.6 | -12.4 | 1.06 | 5.2 | 0.767 |
| CC(C)Cc1noc(CN2CCOCC2)n1 | -1.04 | 7.89 | -1.16 | 2.11 | 2.07 | 1.15 | 15.7 | -19.8 | 5.39 | 12.2 | -7.16 |
| Cn1ccc(CN2CCC(CO)CC2)cc1=O | -3.9 | -1.27 | 2.26 | 0.971 | -4.41 | 2.8 | 1.03 | 26.1 | -2.08 | 10.1 | -1.56 |
| CSCC(=O)N1CCCN(c2ccccc2C)CC1 | -7.55 | 2.7 | -2.83 | -3.96 | -5.18 | -0.248 | 1.8 | 4.54 | 1.07 | 6.17 | -3.91 |
